Screening results from PubChem BioAssay.
Pf growth 48h = Primary qHTS for delayed death inhibitors of the malarial parasite plastid, 48 hour incubation | P. falciparum luciferase growth in erythrocytes, 48 h | Potency, µM (doses to about 28.7 µM), inactives show at the top dose activity change, negative = inhibition, hits mostly inhibitors | 310,000 compounds, 5.9% hits | AID 504832, 2011; further: potency means the concentration at half of the fitted maximal effect
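Parasite viability was followed by luminescence of a genomically integrated firefly luciferase. Cultures held 0.1% parasitemia at 2% hematocrit (final), incubated under 5% CO2 at 37 C.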
HCMV inh = qHTS Assay for inhibitors of the human cytomegalovirus (HCMV); HFF cells, HCMV-luciferase reporter, 72 h; hits give low values; activity change, negative = inhibition, % at 57.5 µM; 410,000 compounds, 4.5% hits; in the data active means activity change below about -60%; inconclusive means no clear call, values can overlap the other calls; inactive means above about -39%
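Inhibition of viral replication was scored as loss of reporter luminescence in HFFs infected with HCMV-luciferase (MOI 1 PFU/cell) for 72 h; compounds tested at 2 doses, normalized to buffer and Salinomycin controls.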
Sm TGR block = qHTS Assay for the Inhibitors of Schistosoma Mansoni Peroxiredoxins | Schistosoma mansoni thioredoxin glutathione reductase (TGR), Q962Y6 | purified TGR, DTNB reduction, TNB absorbance 405 nm | Potency, µM (titrated, usually from 114 µM), for the others: at the top dose activity change, negative = inhibition, usual class: inhibitors | 360,000 compounds, 3% hits; further: potency means the concentration at half of the fitted maximal effect; nearly all actives have a fitted effect of over 60% in size
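Kinetic colorimetric format: TGR-catalysed, NADPH-driven DTNB reduction monitored via TNB absorbance. Enzyme dispensed at 20 nM; compound exposure 15 min at room temperature before reaction start.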
Pf growth 96h = Primary qHTS for delayed death inhibitors of the malarial parasite plastid, 96 hour incubation | P. falciparum luciferase reporter growth, 96 h | Potency, µM (titrated, usually from 28.7 µM), inactives show top-dose activity change, negative = inhibition, actives largely listed as inhibitors | 320,000 compounds, 6.9% hits | AID 504834, 2011; further: potency means the concentration at half of the fitted maximal effect
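Readout is luminescence from an integrated firefly luciferase in P. falciparum. Red cells, 2% hematocrit and 0.05% parasitemia final, were cultured with compound through two parasite generations (96 hours) at 37 C, 5% CO2.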
FBPA Giardia inh = qHTS Assay for Inhibitors of Fructose-1,6-bisphosphate Aldolase from Giardia Lamblia; A8B2U2; purified Giardia FBPA; Potency, µM (series often up to 59.6 µM), inactives show at the highest dose activity, negative = inhibition, hits mostly inhibitors; 290,000 compounds, 0.71% hits; AID 2451, 2010; further: potency means the concentration at half of the fitted maximal effect; nearly all actives have a fitted effect of over 55% in size
Target sequence (A8B2U2 whole entry, looked up): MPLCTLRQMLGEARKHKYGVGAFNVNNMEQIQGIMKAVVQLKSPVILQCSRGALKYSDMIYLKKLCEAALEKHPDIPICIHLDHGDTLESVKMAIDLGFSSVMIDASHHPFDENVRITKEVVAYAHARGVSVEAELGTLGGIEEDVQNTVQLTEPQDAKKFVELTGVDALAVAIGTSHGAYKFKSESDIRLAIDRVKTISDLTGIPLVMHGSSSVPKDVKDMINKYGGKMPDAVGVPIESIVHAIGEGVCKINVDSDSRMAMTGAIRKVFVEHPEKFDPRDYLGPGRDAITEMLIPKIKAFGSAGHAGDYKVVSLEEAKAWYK
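40 nM FBPA preincubated 10 min at RT with compound (up to 57.5 uM final), then substrate plus GAPDH/TPI/NAD/arsenate coupling and diaphorase/resazurin added. Fluorescence read after 20 min at RT, 525/598 nm.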
Active calls of the source: *; ? = inconclusive; . = no result shown; [ ] = dose if it differs, or a comment. A selection: hits, their analogues and other compounds. The true share with any hit is near 14%. Unless noted, the call rests on the fitted dose curve; in most records, active means well fitted curve in the direction sought with a large enough effect; inconclusive means small, poorly fitted or top-dose-only effect, or another doubt; inactive means no such curve, though single readings can be large; an effect the other way counts as inactive or inconclusive. On the % scale 0 is the no-effect control and ±100 the full control effect.

SMILES	Pf growth 48h	HCMV inh	Sm TGR block	Pf growth 96h	FBPA Giardia inh
CC(=O)c1c(C)[nH]c(C(=O)NCCN2CCC(C)CC2)c1C	-4.6%	53.6	0.0%	11.7µM*	8.7%
Nc1ccccc1NC(=O)c1ccccc1	18.0%	44.8	-27.7%	-8.9%	11.4%
CCn1c(CNS(=O)(=O)c2ccc(Br)cc2)nnc1SC	105.6%	58.2	3.55µM*	17.4%	.
N#CC1=C(N)C(C#N)(C#N)C(c2cccnc2)C2CCCC=C12 (centres undefined)	-2.3%	.	-26.4%	-10.5%	4.46µM*
O=[N+]([O-])c1ccc(/C=N/Nc2ccnc3cc(Cl)ccc23)o1	2.33µM*	-66.1*	-34.1%	?	.
O=C(Nc1ccccn1)C1CCN(c2ncnc3c2nc2n3CCCCC2)CC1	-5.6%	-84.3*	-7.6%	?	6.3%
Cc1c(Cl)cccc1-n1c(SCC(=O)NCc2cccs2)nnc1-c1ccncc1	?	16.2	4.5%	?	7.7%
Cc1nc2ccc3nc(NC(=O)c4ccc5c(c4)OCCO5)sc3c2s1	77.9%	-105.6*	-4.0%	.	4.7%
Cc1csc(NC(=O)Cc2c(F)cccc2Cl)n1	70.8%	22.3	5.6%	52.4%	-1.2%
CCC1=Nc2cc(C(=O)NCCCOC)ccc2Sc2ccccc21	.	-75.9*	0.0%	-40.6%	9.2%
Cc1cccc(NC(=O)c2ccc(C)c(S(=O)(=O)N3CCOCC3)c2)n1	.	21.8	.	.	.
O=C(c1cccs1)N1CCc2c([nH]c3ccccc23)C1c1ccccn1 (centres undefined)	?	-36.5	-29.7%	32.8%	-11.4%
O=C(C1CCN(c2nc(-c3ccccc3)nc3c2CCC3)CC1)N1CCC(O)CC1	3.7µM*	-11.7	-15.0%	?	.
CCCn1c(SCC(=O)NC2CCCCC2)nnc1-c1cccnc1	-0.5%	-65.4*	0.7%	38.9%	3.6%
COc1ccc(Cl)cc1C(=O)NC(=S)Nc1ccccc1N1CCOCC1	?	23.6	-1.9%	?	-12.4%
CCOC(=O)NCCc1c(C)nc2c(c(C)nn2C(C)(C)C)c1C	.	-23.5	3.5%	0.165µM*	2.0%
O=C(NCc1ccc2c(c1)OCO2)c1cc2c(s1)CSC2	20.4%	18.9	-12.1%	37.0%	-0.3%
N#Cc1ccccc1NC(=O)C(=O)NCC(c1ccc2c(c1)OCO2)N1CCOCC1 (centres undefined)	.	16.6	6.3%	.	.
COC(=O)Cn1c2ccccc2c2nc(=O)cc(C)n21	18.6%	-19.1	3.5%	?	5.5%
CCCCNc1nc2ccccc2c2nc(-c3ccccc3)nn12	.	-17.2	5.1%	.	.
COc1ccc(-c2c[n+](CC(=O)c3cccs3)c3n2CCC3)cc1	2.33µM*	0.7	-19.9%	?	0.6%
Cc1cc(NC(=O)c2cc3n(n2)C(C(F)(F)F)CC(c2ccco2)N3)n(-c2ccccc2)n1 (centres undefined)	9.28µM*	-34.4	-21.7%	?	-8.2%
O=C(NC(Cc1ccccc1)C(=O)O)/C(=C/c1ccc(Cl)cc1)NC(=O)c1ccco1 (centres undefined)	42.3%	-9.4	-27.0%	-17.2%	0.0%
CCc1nnc(NS(=O)(=O)c2ccc(NCc3ccccc3O)cc2)s1	17.5%	13.1	3.7%	3.29µM*	-21.1%
CC(=O)Nc1ccc(SC[C@H](Cc2ccccc2)N2CC[C@@H](C(C)(C)C)CCC2=O)cc1	1.85µM*	-14.8	-3.8%	?	.
SMILES	Pf growth 48h	HCMV inh	Sm TGR block	Pf growth 96h	FBPA Giardia inh
CC(C)CC(=O)NC(=S)NCCc1ccccc1	?	25.4	?	?	-9.9%
Cc1cccc(Nc2nc(OCC#N)nc(N(C)C)n2)c1	-179.3%	37.7	0.9%	11.7µM*	-6.0%
CCn1c(=O)c([N+](=O)[O-])c(N2CCN(Cc3ccc4c(c3)OCO4)CC2)c2ccccc21	?	-64.0*	17.8%	?	5.8%
CC(=O)N(c1cccc(Cl)c1)c1nc(C)cc(C)c1C#N	9.2%	26.3	-0.8%	10.5%	10.6%
CN(C(=O)c1ccc(NC(=O)Cc2ccc(NC(=O)C3CCN(C(=O)C4CCCCC4)CC3)cc2)cc1)C1CCCC1	.	-33.1	.	.	.
CCn1nc(NC(=O)c2cccnc2)c2cc3cccc(C)c3nc21	-26.2%	-17.9	4.2%	-17.5%	-1.4%
Cc1cnc(CNc2ncncc2-c2ccoc2)cn1	.	.	.	.	-21.6%
Cc1ccc2nsnc2c1NC(=O)c1ccc(-c2cc(Cl)ccc2Cl)o1	23.0%	?	39.8µM*	5.5%	-24.6%
O=C(CNC(=O)c1ccco1)Nc1cc(Cl)ccc1N1CCOCC1	?	24.0	-3.6%	.	-1.8%
COc1ccc(C(=O)NCc2nnc(SCC(=O)Nc3ccccc3)n2-c2ccccc2)cc1	.	1.0	6.2%	.	.
Fc1ccc(/C=C2\CCCC3=C2Nc2ncnn2C3c2ccc(F)cc2)cc1 (centres undefined)	13.1µM*	18.2	?	?	-13.5%
Cc1nn(C)c(C)c1NC(=O)COc1ccc(Cl)cc1	-0.7%	0.0	5.7%	2.0%	.
CCCN(CC(=O)Nc1ccccc1C)C(=O)/C=C/c1ccc(S(=O)(=O)N2CCCCCC2)cc1	13.1µM*	-32.0	-2.1%	?	.
Cc1cccc(C)c1NC(=O)CNC(=O)c1ccc(NS(=O)(=O)c2ccc3[nH]c(=O)[nH]c3c2)cc1	1.9%	-31.2	2.8%	-0.3%	.
Cc1onc(-c2ccccc2)c1C(=O)Nc1ccccc1NC(=O)c1c(-c2ccccc2)noc1C	?	-0.8	-22.4%	?	.
NNC(=O)COc1ccc(-c2n[nH]c(C(F)(F)F)c2-c2ccc(Br)cc2)c(O)c1	9.28µM*	27.4	-14.8%	8.28µM*	0.0%
CCCCCCn1c(N2CCN(c3ccccc3)CC2)nc2c1c(=O)n(C)c(=O)n2C	6.57µM*	-27.5	6.8%	.	4.7%
